Source: PubChem
An excerpt weighted towards active compounds, which were near 9.4% of everything screened.
Rab9 prom act: activators of Rab9 promoter. actives 2.8% (n = 320,000). Huh7 Rab9 promoter-luciferase reporter, luminescence, 24 h. Potency, µM (series often up to 9.22 µM), inactives show at the highest dose activation, negative = inhibition, usual class: activators; also: % of control where 0% means no effect; nearly all actives have a fitted effect of over 60% in size
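Luminescence read-out: Huh7 cells stably expressing Rab9-luciferase, treated 24 h with compound at 37 °C, then lysed with luciferase reagent for 10 min at ambient before reading.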
ELG1 genotox: inducers of genotoxicity in HEK293T ELG1-luciferase cells. HEK293T ELG1-luciferase reporter, luminescence, 16 h. actives 1.3% (n = 330,000). AID 504466. Potency, µM (series often up to 46 µM), without a hit: top-dose activity change, positive = activation, most hits filed as activators; also: % of control where 0% means no effect; nearly all actives have a fitted effect of over 60% in size
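Genotoxicity was scored as increased ELG1-luciferase reporter signal, measured by ONE-Glo luminescence (30 min, room temperature). Compound or vehicle exposure of the HEK293T reporter cells lasted 16 hr at 37°C.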
SMN2 splice up: increases expression of the SMN2 splice variant; HEK293 SMN2-luciferase splicing reporter, luminescence, 30-36 h; Potency, µM (series often up to 46.1 µM), for the others: at the top dose activity change, positive = activation, actives largely listed as activators; actives 2.8% (n = 210,000); AID 1458; also: % of control where 0% means no effect; nearly all actives have a fitted effect of over 55% in size
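qHTS luciferase splicing reporter: luminescence rises when SMN2 exon 7 is included in transfected HEK293 cells. Compound exposure lasted 30-36 h at 37C, with 4.5 mM final sodium butyrate as control, followed by a ONE-Glo read.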
ELG1 DNA repair: ELG1-dependent DNA repair inhibition. HEK293T ELG1-luciferase reporter, luminescence, 16 h; DNA damage induced by 5-fluorouridine. actives 2.3% (n = 330,000). Potency, µM (doses to about 46.1 µM), without a hit: at the top dose activity change, negative = inhibition, actives largely listed as inhibitors; also: % is scaled to controls: 0 for no effect and ±100 for the full control effect; nearly all actives have a fitted effect of over 55% in size
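Cells (2,000 per well) received 5-fluorouridine plus test compound or DMSO and were incubated 16 hr at 37 °C, 5% CO2. Luciferase activity was read by luminescence 30 min after ONE-Glo addition; signal suppression marked inhibition of damage-induced ELG1 function.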
NPC1 promoter act: NPC1 promoter activation; Huh7 NPC1 promoter luciferase reporter, 24 h; actives 2.4% (n = 320,000); Potency, µM (doses to about 9.22 µM), for inactives: at the top dose activation, hits mostly activators; also: % of control where 0% means no effect; nearly all actives have a fitted effect of over 60% in size
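Cells: Huh7 expressing luciferase under the NPC1 promoter, 1500/well. Seeded 2 h, compound added, incubated 24 h at 37 °C. Luciferase reagent, 10 min ambient, then luminescence.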
FLuc modulator: counter-screen for miR-21 project: firefly luciferase inhibitors or activators. P08659. purified FLuc, Km substrates, luminescence inhibition. Potency, µM (doses to about 57.5 µM), without a hit: at the highest dose activity change, negative = inhibition, most hits filed as inhibitors. actives 6.9% (n = 360,000). AID 588342;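 also: plate controls were vehicle for no effect and reference inhibitor for full effect; nearly all actives have a fitted effect of over 55% in size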
Target sequence (P08659 whole entry, looked up): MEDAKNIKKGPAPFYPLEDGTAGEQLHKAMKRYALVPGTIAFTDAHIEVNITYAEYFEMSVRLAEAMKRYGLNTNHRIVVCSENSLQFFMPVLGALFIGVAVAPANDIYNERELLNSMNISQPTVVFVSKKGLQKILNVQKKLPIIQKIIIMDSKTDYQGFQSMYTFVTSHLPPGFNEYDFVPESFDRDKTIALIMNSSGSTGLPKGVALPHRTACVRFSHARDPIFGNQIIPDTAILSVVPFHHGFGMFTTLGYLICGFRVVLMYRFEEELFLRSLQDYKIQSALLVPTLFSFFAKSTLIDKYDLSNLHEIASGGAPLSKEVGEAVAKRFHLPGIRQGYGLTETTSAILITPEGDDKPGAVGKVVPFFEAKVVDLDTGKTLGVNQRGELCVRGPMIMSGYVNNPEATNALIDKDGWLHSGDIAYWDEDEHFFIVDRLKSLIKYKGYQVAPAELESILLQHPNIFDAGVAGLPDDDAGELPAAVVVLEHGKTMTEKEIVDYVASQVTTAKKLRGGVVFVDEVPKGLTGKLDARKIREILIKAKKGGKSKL
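Biochemical qHTS of compounds, final roughly 60 µM downward over six points, against 10 nM purified firefly luciferase using Km concentrations of substrates (10 uM D-luciferin, 10 uM ATP) in Tris acetate pH 7.5 buffer; luminescence output.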
Active calls of the source: *; ? = inconclusive; . = not tested or not shown; [ ] = another dose, or the depositor's remark. Calls follow the shape of the dose curve; as a rule, active = well fitted curve in the direction sought with a large enough effect; inconclusive = small, poorly fitted or top-dose-only effect, or another doubt; inactive = no such curve, though single readings can be large; an effect the other way counts as inactive or inconclusive. Potency is read from the fitted curve at half-maximal effect.

SMILES	Rab9 prom act	ELG1 genotox	SMN2 splice up	ELG1 DNA repair	NPC1 promoter act	FLuc modulator
O=C(CSC(=S)N1CCCC1)c1ccccc1	0.4µM*	0.58µM*	.	?	0.63µM*	1.1µM*
N#CC(C#N)=C(N)Nc1cccc(Cl)c1	-2%	1%	.	?	0%	6%
CC1Cn2cc(C(=O)Nc3cccc(C(F)(F)F)c3)c(=O)c3c(Cl)ccc(c32)O1 (stereo not drawn)	.	.	.	.	.	3%
COC(=O)c1cc(OC)c(OC)cc1NC(=O)c1ccc(C)o1	6%	-4%	-27%	23µM*	-3%	-9%
O=C(COc1ccc(F)cc1)Nc1nc2c(s1)CCCC2	?	?	.	?	?	27µM*
CC(C)c1c(C(=O)N/N=C/c2ccc(C(F)(F)F)cc2)nnn1-c1nonc1N	-4%	6%	.	-30%	0%	17µM*
Cc1ccc(Cn2nnnc2CN2CCC(c3nc4ccc(Cl)cc4[nH]3)CC2)cc1	-7%	-38%	-58%	23µM*	-6%	-1%
COc1ccc(CNC(=O)Cn2c(=O)cc(-c3ccccc3)c3c(C)nn(C)c32)cc1	.	.	.	.	.	-14%
O=C(Nc1ccc(Cl)cc1)Nc1ccccn1	2.2µM*	?	.	?	2.8µM*	5.4µM*
CCOc1ccccc1NC(=O)C1CCCN(c2c(CC)c(C)nc3ncnn23)C1 (stereo not drawn)	-2%	-17%	.	?	-1%	2%
Cc1ccc(C(C(=O)NC2CCCCC2)N(Cc2ccccc2)C(=O)Cc2c[nH]c3ccccc23)o1 (stereo not drawn)	-7%	-17%	-20%	?	-1%	1%
Cc1onc(-c2ccccc2Cl)c1-c1nc(-c2ccncc2)no1	-4%	2%	-11%	2%	1%	0%
Cc1c(Cl)cccc1NC(=O)C[C@H]1Sc2ccccc2NC1=O	.	.	-6%[9.22 µM]	.	.	.
Cc1[nH]c2ccccc2c1C(=O)/C=C\c1ccccc1Cl	?	?	?	?	?	6µM*
O=C(Nc1ccc(NC(=O)c2cccs2)cc1)c1cccc(Br)c1	.	.	-2%	.	.	-1%
O=C1C(C2=C(O)c3ccccc3C2=O)=Nc2ccccc21	-28%	-3%	-11%	19%	-19%	1.9µM*
COc1ccccc1N1C(C)=CC(=C(C#N)c2nc3ccccc3s2)C=C1C	3%	14%	-43%	?	16%	3µM*
C=CCN1C(=O)S/C(=C/c2ccsc2)C1=O	16%	?	-7%	?	2%	19µM*
COc1ccc(-c2cc(-c3nc4ccccn4c3NCc3ccccc3)ccc2OC)cc1	.	-8%	.	2.3µM*	.	.
O=C(Nc1ccc2ccccc2c1)c1ccc(Cl)cc1	0.32µM*	0.92µM*	.	?	0.5µM*	0.54µM*
Cc1ccc(-c2ccc(=O)n(CC(=O)Nc3ccc(C)cc3Cl)n2)cc1	.	.	5%	.	.	5%
Cc1cc(/C=N/NC(=O)c2cccc([N+](=O)[O-])c2)c(C)n1-c1ccccc1	20%	?	27%	?	0%	1.7µM*
COc1cc(/C=N\NC(=O)c2cccnc2)ccc1OC(=O)c1ccccc1Cl	3%	14%	.	-4%	-1%	11µM*
COC(=O)Cc1[nH]n(-c2nc3ccccc3s2)c(=O)c1C(C)=Nc1ccc(C)cc1	-44%	-12%	-94%	4%	-34%	?
CC(=O)Nc1ccc(C2Nc3c(C)cc(C)cc3-c3cc(C)nn32)cc1 (stereo not drawn)	.	.	-4%	.	.	-11%
SMILES	Rab9 prom act	ELG1 genotox	SMN2 splice up	ELG1 DNA repair	NPC1 promoter act	FLuc modulator
CCc1ccc(-c2[nH]nc3nc(-c4cc(OC)ccc4OC)cc(C(=O)O)c23)cc1	.	.	.	.	.	1.9µM*
O=C(Cc1cccc2ccccc12)NC(=S)Nc1cccc(C(=O)O)c1	7%	0%	0%	0%	-1%	?
COc1ccccc1/C=C/C=C1\Oc2c(ccc(O)c2CN2CCN(CCO)CC2)C1=O	3%	9%	24%	21%	3%	3.8µM*
Cc1ccc(-c2csc(N3CCC(C(N)=O)CC3)n2)cc1	2µM*	8%	.	?	1.3µM*	11µM*
Cc1ccc(CNC(=O)CN2C(=O)C3(SCC(=O)N3c3cc(C)cc(C)c3)c3ccccc32)cc1 (stereo not drawn)	.	.	.	.	.	-8%
CC(C)(C)COS(=O)OCC(C)(C)C	.	.	-22%[9.22 µM]	.	.	.
Cc1nc(-c2noc(-c3ccccc3Cl)n2)c(C(F)(F)F)o1	29%	18%	.	?	?	15µM*
CCOc1ccccc1NS(=O)(=O)c1c(C(=O)OC)sc2cccc(F)c12	.	.	.	.	.	-11%
CN(C)c1ccc(C(=O)c2ccc(O)cc2O)cc1	21%	?	?	?	?	11µM*
COc1ccc(CNCC(O)(c2ccccc2)c2ccccc2)cc1	-7%	-5%	.	-8%	3%	-2%
O=C(COC(=O)/C=C/c1ccccc1Cl)Nc1cccnc1Cl	.	-1%	.	27%	.	.
CCc1c(C)nc2ncnn2c1NCCc1ccc(OC)c(OC)c1	-6%	-4%	-59%	12µM*	-2%	-6%
CC(C)CNC(=O)c1c(N)n(/N=C/c2cccnc2)c2nc3ccccc3nc12	-7%	-1%	24%	-3%	-2%	1%
Cc1ccc(NC(=O)COC(=O)CNC(=O)C2CCCCC2)cc1S(=O)(=O)N(C)C	.	-3%	.	13%	.	.
CCOC(=O)c1sc(N/N=C/c2cc(Br)c(O)c(OC)c2)nc1C	2%	0%	.	?	10%	?
O=C(CC(c1ccccc1)c1ccccc1)Nc1ccc(Cl)cn1	-4%	-2%	-9%	12µM*	-4%	4%
CCOc1ccc(NC(=O)CN2CCN(C3c4ccccc4-c4ccccc43)CC2)cc1	0%	-4%	-2%	13µM*	-5%	2%
Clc1ccccc1CSc1nc2ccncc2[nH]1	3.5µM*	18µM*	13µM*	?	?	15µM*
CCCc1nnc(NC(=O)c2c(O)c3c([nH]c2=O)CCCC3)s1	?	3%	11%	-5%	28%	2%
CCS(=O)(=O)N1Cc2ccccc2CC1C(=O)Nc1nccs1 (stereo not drawn)	5%	?	18µM*	?	0%	?
COC(=O)c1cn(-c2ccccc2)nc1-c1ccc(OC)cc1	-4%	-3%	-2%	26µM*	-4%	-13%
O=C1C(C=NCCN2CCOCC2)=C(O)c2ccccc21	11%	?	?	?	-5%	6µM*
CCCn1c(=O)c2sccc2n2c(CCCC(=O)N3CCN(c4ccccc4OC)CC3)nnc12	.	.	.	.	.	0%
CC1CCCCN1C(=O)CSc1nnc(-c2cccs2)o1 (stereo not drawn)	2.2µM*	?	.	?	3.5µM*	21µM*
